{"source": "the supplement of paper PMC3334620", "note": "The full ranking holds about 33,000 sequences; the median of “E-score (-0.5 to 0.5)” is about -0.053, and the highest 2% start at about 0.37. This is one part of a sample in which the highest values are shown more often than they occur.", "data": [{"molecular_target": "Hap1 (UniProt P0CE41)", "sequence (P0CE41 whole entry, the tested form may be a part)": "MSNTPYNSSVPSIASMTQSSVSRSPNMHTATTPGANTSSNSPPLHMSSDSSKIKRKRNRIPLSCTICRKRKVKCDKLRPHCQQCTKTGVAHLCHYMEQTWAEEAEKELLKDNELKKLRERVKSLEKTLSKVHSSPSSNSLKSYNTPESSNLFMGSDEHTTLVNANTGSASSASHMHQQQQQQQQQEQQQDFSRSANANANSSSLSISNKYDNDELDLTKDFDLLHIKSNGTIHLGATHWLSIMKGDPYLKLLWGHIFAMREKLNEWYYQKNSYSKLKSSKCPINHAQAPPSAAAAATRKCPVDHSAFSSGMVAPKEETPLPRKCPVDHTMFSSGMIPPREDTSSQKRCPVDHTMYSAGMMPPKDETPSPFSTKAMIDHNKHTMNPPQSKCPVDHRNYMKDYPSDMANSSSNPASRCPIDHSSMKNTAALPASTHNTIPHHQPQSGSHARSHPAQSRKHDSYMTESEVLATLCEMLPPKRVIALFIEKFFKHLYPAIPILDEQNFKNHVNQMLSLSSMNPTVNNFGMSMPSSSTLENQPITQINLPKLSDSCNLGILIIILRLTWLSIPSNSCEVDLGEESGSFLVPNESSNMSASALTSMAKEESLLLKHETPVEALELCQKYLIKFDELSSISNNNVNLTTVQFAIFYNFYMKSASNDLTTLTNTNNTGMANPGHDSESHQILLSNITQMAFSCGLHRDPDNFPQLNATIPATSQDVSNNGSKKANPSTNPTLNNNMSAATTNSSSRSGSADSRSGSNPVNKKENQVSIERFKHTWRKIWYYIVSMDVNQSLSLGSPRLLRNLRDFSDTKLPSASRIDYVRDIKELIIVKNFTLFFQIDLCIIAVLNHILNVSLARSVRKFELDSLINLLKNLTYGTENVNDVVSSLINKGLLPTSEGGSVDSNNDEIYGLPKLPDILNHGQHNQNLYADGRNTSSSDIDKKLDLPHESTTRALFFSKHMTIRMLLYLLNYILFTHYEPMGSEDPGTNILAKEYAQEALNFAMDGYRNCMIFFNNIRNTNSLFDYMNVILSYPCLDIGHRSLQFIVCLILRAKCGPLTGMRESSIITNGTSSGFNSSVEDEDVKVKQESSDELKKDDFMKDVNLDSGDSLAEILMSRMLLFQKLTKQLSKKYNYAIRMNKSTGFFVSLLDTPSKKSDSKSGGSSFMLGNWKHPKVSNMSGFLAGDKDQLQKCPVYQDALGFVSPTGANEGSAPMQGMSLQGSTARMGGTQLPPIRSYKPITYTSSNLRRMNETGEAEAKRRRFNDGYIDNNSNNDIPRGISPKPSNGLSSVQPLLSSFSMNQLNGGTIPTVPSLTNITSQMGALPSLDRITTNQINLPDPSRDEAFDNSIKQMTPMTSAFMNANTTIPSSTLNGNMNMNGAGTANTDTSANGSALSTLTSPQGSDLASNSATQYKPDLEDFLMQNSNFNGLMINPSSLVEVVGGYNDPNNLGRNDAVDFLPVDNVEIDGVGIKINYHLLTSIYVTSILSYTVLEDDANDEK", "test": "PBM E-score (8-mer binding enrichment) (E-score (-0.5 to 0.5)); higher = stronger / more preferred TF binding", "settings": "protein concentration: 200 nM; construct: GST-DNA-binding domain", "summary_of_the_method": "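For each ungapped eight-base word taken together with its reverse complement, the Universal PBM Analysis Suite assigned an E-score. Binding data came from GST-tagged yeast transcription factors, applied at about 100-200 nM, on universal all-10-mer Agilent arrays made double-stranded by primer extension. Fluorescent anti-GST marked bound protein, and scans were normalised with masliner.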", "values": [{"sequence": "CCGGGTTC", "PBM E-score": 0.296}, {"sequence": "GCGAGCGC", "PBM E-score": 0.137}, {"sequence": "AATTCCAT", "PBM E-score": 0.0073}, {"sequence": "CTCCTCCA", "PBM E-score": -0.216}, {"sequence": "CGGCTCTC", "PBM E-score": 0.0925}, {"sequence": "CCGGTGGA", "PBM E-score": 0.39}, {"sequence": "ACCCGATC", "PBM E-score": 0.244}, {"sequence": "TAGTAGCA", "PBM E-score": -0.123}, {"sequence": "ATCCGGTG", "PBM E-score": 0.411}, {"sequence": "ATATCCAG", "PBM E-score": 0.0668}, {"sequence": "GTACGGAC", "PBM E-score": 0.26}, {"sequence": "ACCGCACG", "PBM E-score": -0.0174}, {"sequence": "ATCCCCCG", "PBM E-score": 0.366}, {"sequence": "ACAGCGCT", "PBM E-score": -0.0282}, {"sequence": "CGGACAAA", "PBM E-score": 0.405}, {"sequence": "GCCAAGTA", "PBM E-score": -0.218}, {"sequence": "TCGGAGAA", "PBM E-score": 0.405}, {"sequence": "ATCGCCCC", "PBM E-score": -0.0327}, {"sequence": "AAACTACG", "PBM E-score": 0.118}, {"sequence": "AGCGGACA", "PBM E-score": 0.326}, {"sequence": "CAGCATTC", "PBM E-score": -0.162}, {"sequence": "AGTTTGGA", "PBM E-score": -0.274}, {"sequence": "ACCAGGAT", "PBM E-score": 0.0532}, {"sequence": "ACGAAAAC", "PBM E-score": 0.124}, {"sequence": "GCGGGCGA", "PBM E-score": 0.296}, {"sequence": "TGTCCGAA", "PBM E-score": 0.412}, {"sequence": "AAGGCCGC", "PBM E-score": 0.135}, {"sequence": "GTGGCCAC", "PBM E-score": 0.203}, {"sequence": "GTACTTCA", "PBM E-score": 0.032}, {"sequence": "ATTCCGCC", "PBM E-score": 0.295}, {"sequence": "GACCGACA", "PBM E-score": 0.359}, {"sequence": "ATCCGTAC", "PBM E-score": 0.147}, {"sequence": "CGCCATCC", "PBM E-score": -0.00934}, {"sequence": "ATGACCGA", "PBM E-score": 0.378}, {"sequence": "CACCGAAG", "PBM E-score": 0.245}, {"sequence": "CCGCTATA", "PBM E-score": 0.27}, {"sequence": "CGGACCAA", "PBM E-score": 0.383}, {"sequence": "CCGACCGC", "PBM E-score": 0.181}, {"sequence": "ATTCGGCC", "PBM E-score": 0.375}, {"sequence": "AATCGCCC", "PBM E-score": 0.0407}, {"sequence": "ACACCTTC", "PBM E-score": 0.105}, {"sequence": "ACGCCGGA", "PBM E-score": 0.381}, {"sequence": "TCCCCGGA", "PBM E-score": 0.377}, {"sequence": "ATCGGGCG", "PBM E-score": 0.36}, {"sequence": "ATTCCGTG", "PBM E-score": 0.294}, {"sequence": "CGAGTACG", "PBM E-score": 0.0449}, {"sequence": "TCGATAAA", "PBM E-score": 0.146}, {"sequence": "CTACGGAG", "PBM E-score": 0.32}, {"sequence": "ATACCCGC", "PBM E-score": 0.253}, {"sequence": "AGCCGGAG", "PBM E-score": 0.404}, {"sequence": "CATATCGA", "PBM E-score": 0.0363}, {"sequence": "CTTCGGAC", "PBM E-score": 0.406}, {"sequence": "CCGATCGA", "PBM E-score": 0.325}, {"sequence": "ACGCACCG", "PBM E-score": 0.00605}, {"sequence": "ACCCGATG", "PBM E-score": 0.3}, {"sequence": "TCACCGCA", "PBM E-score": 0.0366}, {"sequence": "CAGTGCCC", "PBM E-score": 0.00772}, {"sequence": "CCTTCGGC", "PBM E-score": 0.27}, {"sequence": "AACCCGAG", "PBM E-score": 0.317}, {"sequence": "ATCGCCCG", "PBM E-score": 0.372}, {"sequence": "ATCACCGA", "PBM E-score": 0.417}, {"sequence": "AGCGGAAC", "PBM E-score": 0.243}, {"sequence": "CTCTCCGA", "PBM E-score": 0.203}, {"sequence": "CCATCGGC", "PBM E-score": 0.174}, {"sequence": "ACATTGAC", "PBM E-score": -0.114}, {"sequence": "CCGATCCA", "PBM E-score": 0.269}, {"sequence": "CATTCAGA", "PBM E-score": -0.141}, {"sequence": "CCGTTATA", "PBM E-score": 0.311}, {"sequence": "CTTCGAGA", "PBM E-score": -0.234}, {"sequence": "TGATAAAA", "PBM E-score": -0.0276}, {"sequence": "CCCGGTAG", "PBM E-score": 0.336}, {"sequence": "AAGCCGAA", "PBM E-score": 0.334}, {"sequence": "AACCGGAG", "PBM E-score": 0.425}, {"sequence": "ATCCGCCC", "PBM E-score": 0.243}, {"sequence": "CAAGTCCC", "PBM E-score": -0.181}, {"sequence": "CACCGGCC", "PBM E-score": 0.313}, {"sequence": "AGTCGGAC", "PBM E-score": 0.318}, {"sequence": "AGCGCATG", "PBM E-score": -0.2}, {"sequence": "CTAACCGA", "PBM E-score": 0.176}, {"sequence": "GAAACAGC", "PBM E-score": 0.0614}, {"sequence": "GGATAAAA", "PBM E-score": 0.261}, {"sequence": "CGGAGAAC", "PBM E-score": 0.36}, {"sequence": "CATTGAAA", "PBM E-score": -0.0176}, {"sequence": "ACGATAAC", "PBM E-score": 0.0651}, {"sequence": "CAGATTGA", "PBM E-score": -0.0798}, {"sequence": "CGCCCGAA", "PBM E-score": 0.294}, {"sequence": "AATCCGAA", "PBM E-score": 0.366}, {"sequence": "CGCCGCCG", "PBM E-score": 0.276}, {"sequence": "ACCGGATG", "PBM E-score": 0.329}, {"sequence": "AGATTCTG", "PBM E-score": -0.14}, {"sequence": "CCAATCTC", "PBM E-score": 0.00791}, {"sequence": "TTAGAAAA", "PBM E-score": -0.0981}, {"sequence": "CGAGCGGC", "PBM E-score": 0.238}, {"sequence": "CAGGAAAA", "PBM E-score": -0.0124}, {"sequence": "TCCGCCGA", "PBM E-score": 0.425}]}]}
